APP 5UTR inh = APP translation inhibition; SH-SY5Y APP 5'UTR-luciferase reporter, luminescence; inhibition, % at 2 µM; actives 0.82% (n = 190,000); AID 1285;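 active = inhibition above a set limit, derived from the sample mean plus 3 SD, cut at about 45% in these data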
IEC-6 cytotox = IEC-6 cytotoxicity, counter-screen for KLF5 inhibitors | luminescence viability | inhibition, % at 5 µM | actives 0.78% (n = 290,000) | AID 1825; in the data active = inhibition above about 22%
BaF3 tox = counter-screen for JAK2V617F inhibitors: parental Ba/F3 viability inhibitors; CellTiter-Glo ATP luminescence; inhibition, % at 5.6 µM; actives 1.1% (n = 220,000); AID 1486;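 active = inhibition above a per-campaign cutoff, the mean inhibition of all tested compounds plus 3 SD, cut at about 27% in these data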
Ba/F3 V617F tox = loss of viability in JAK2V617F-driven Ba/F3 cells; inhibition, % at 5.6 µM; AID 1446; Ba/F3 EpoR-JAK2V617F viability, ATP luminescence; actives 1.1% (n = 220,000);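 active = inhibition above the campaign mean plus 3 SD over all tested compounds, cut at about 24% in these data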;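 also: cytokine-independent growth of Ba/F3 cells driven by EpoR plus mutant JAK2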
aSyn UTR inh = 5' untranslated region of α-synuclein, MLPCN primary screen; alpha-synuclein 5'UTR reporter, inhibitor activity; inhibition, % (tested at 7.5 µM); actives 0.82% (n = 300,000); AID 1813; in the data active = inhibition above about 60%;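 also: H4 neuroglioblastoma cells stably carrying SNCA 5'UTR luciferase fusion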
KLF5 inhibitor = kruppel-like factor 5 inhibition | DLD-1 KLF5 promoter-luciferase reporter, luminescence | inhibition, % at 5 µM | actives 0.23% (n = 290,000);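 active = inhibition above a per-plate limit of that plate's mean compound inhibition plus 3 SD, cut at about 60% in these data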;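 also: higher means less KLF5 promoter-driven luciferase light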
Hits are given with their value; 0 = inactive; ? = inconclusive; - = not tested or not shown. The list is not random: actives were taken first. Their share in the collection is about 2.2%.

SMILES | APP 5UTR inh | IEC-6 cytotox | BaF3 tox | Ba/F3 V617F tox | aSyn UTR inh | KLF5 inhibitor
CCOCCCNC(=O)N1CCOCC1 | 0 | 0 | 0 | 0 | 0 | 0
CCCCn1c(/C=N/Nc2nc3ccccc3[nH]2)nc2ccccc21 | 88 | 0 | 0 | 0 | 0 | 0
Cn1ncc(Br)c1C(=O)Nc1c(F)c(F)cc(F)c1F | 0 | 0 | 0 | 0 | 0 | 0
O=C(NNC1=C(C(=O)C(F)(F)F)CCC1)c1ccccc1O | 0 | 0 | 0 | 0 | 0 | 0
O=[N+]([O-])c1c(Nc2ccccn2)cc(Cl)c2nonc12 | - | 63 | 0 | 0 | 0 | 0
CC1Cc2ccccc2N1C(=O)CN1C(=O)NC(C)(CCc2ccccc2)C1=O (configuration not stated) | - | 0 | - | - | 0 | 0
COc1cccc(/C=N/Nc2nc(Nc3ccc([N+](=O)[O-])cc3)nc(N3CCCC3)n2)c1O | 0 | 0 | 0 | 0 | 65 | 0
O=S(=O)(c1cnc(Cl)c(Cl)c1)N1CCCc2ccccc21 | 0 | 0 | 0 | 0 | 0 | 0
CCN(CC)S(=O)(=O)c1ccc(NC(=S)Nc2ccc(F)cc2)cc1 | - | 0 | - | - | 0 | 0
CCc1ccccc1NC(=O)NNS(=O)(=O)c1cc(C)ccc1C | - | 0 | - | - | 0 | 0
CC(C)N=c1scc(-c2ccco2)n1/N=C/c1ccc(O)c(O)c1 | 0 | 0 | 73 | 96 | - | 0
O=C1c2cccc3c([N+](=O)[O-])ccc(c23)C(=O)N1c1nccs1 | 81 | 0 | 32 | 39 | 0 | 0
COC(=O)c1c(C(=O)OC)c(-c2cccc(F)c2)n2c1CS(=O)(=O)C2 | - | 0 | - | - | 0 | 0
CCOC(=O)c1[nH]c2ccc(OC)cc2c1NC(=O)c1nonc1C | 46 | 0 | 0 | 0 | 0 | 0
CCOC(=O)c1sc2nc(CSc3ccccc3)nc(N3CCC(C(N)=O)CC3)c2c1C | 0 | 0 | 0 | 0 | 0 | 0
CC(=O)N=C1C=CC(=CN(O)C(C)(C)Cc2ccccc2)C=C1 | - | - | - | - | 0 | -
Cc1ccc(C(=O)CN2C(=O)c3ccccc3S2(=O)=O)cc1 | - | 0 | 0 | 0 | 109 | 0
COc1cc(C(=O)N/N=C/c2ccc(OC(=O)N3CCOCC3)cc2)cc(OC)c1OC | 60.8 | 0 | 0 | 0 | 0 | 0
CCOCCCNC(=O)c1c(N)n(-c2ccc3c(c2)OCO3)c2nc3ccccc3nc12 | - | 0 | 59.9 | 35.7 | 0 | 0
Cc1cc(C(=O)CSc2nc3ccccc3[nH]2)c(C)n1CC1CCCO1 (configuration not stated) | 0 | 0 | 40 | 0 | 0 | 0
Cn1cc(CCCC(=O)NCc2ccc(F)cc2)c2ccccc21 | - | 0 | - | - | 0 | 0
COC(=O)c1cn(C(=O)c2ccc(C)cc2C)c2ccccc12 | 54 | 0 | 0 | 0 | 0 | 0
CC(=NCCc1c(C)[nH]c2ccc(C)cc12)C1=C(O)CC(c2ccccc2)CC1=O (configuration not stated) | 88 | 0 | 0 | 0 | 0 | 0
Cn1c(NC(=O)C[n+]2cc(-c3ccc(Cl)cc3)n3c2CCC3)cc(=O)n(C)c1=O | 0 | 0 | 0 | 0 | 0 | 0
C=CCN1CN(S(=O)(=O)c2cccc(Cl)c2)c2nc3ccccc3nc21 | - | 0 | - | - | 0 | 0
SMILES | APP 5UTR inh | IEC-6 cytotox | BaF3 tox | Ba/F3 V617F tox | aSyn UTR inh | KLF5 inhibitor
COc1cc(SC)ccc1C(=O)Nc1ccc(Cl)cn1 | 0 | 0 | 0 | 0 | 99.7 | 0
O=C(COc1cccc2cccnc12)Nc1nccs1 | 0 | 0 | 0 | 0 | 0 | 0
COc1ccc(C(=O)c2cc([N+](=O)[O-])ccc2N2CCN(C)CC2)cc1 | 64.6 | 74.1 | 84.8 | 73.6 | 0 | 0
CC(C)CC(=O)NC(c1ccccc1Cl)c1c(O)ccc2ccccc12 (configuration not stated) | 0 | 0 | 0 | 0 | 0 | 0
O=C(NC1CC2CCC(C1)N2Cc1ccccc1)c1ccccc1Cl (configuration not stated) | - | 0 | - | - | 0 | 0
Cc1ccc(C[n+]2cc(-c3ccc(Cl)cc3)n3c2CCC3)cc1 | - | 0 | 72 | 76 | - | 0
C=CCN(C(=O)Nc1ccc(OC)cc1)c1nnc(-c2ccncc2)s1 | - | 0 | - | - | 0 | 0
CCCCN(CC)S(=O)(=O)c1ccc(C(=O)Nc2nnc(-c3ccccc3Cl)o2)cc1 | 0 | 0 | 0 | 0 | 76 | 0
Cc1ccc(CNC(=O)Cc2ccc(-n3cccc3)cc2)cc1 | 0 | 0 | 0 | 0 | 0 | 0
O=C(COC(=O)c1cc(=O)[nH]c(=O)[nH]1)Nc1cccc(S(=O)(=O)N2CCCCC2)c1 | 0 | 0 | 0 | 0 | 0 | 0
O=C(CN1CCOCC1)Nc1ncc(Cc2ccccc2Cl)s1 | 0 | 0 | 0 | 0 | 0 | 0
CCOc1cccc2sc(N(CCCN(C)C)C(=O)c3ccc(S(=O)(=O)N(C)Cc4ccccc4)cc3)nc12 | - | 0 | - | - | ? | 0
Nc1cc(=O)[nH]c(SCCSc2ccccc2F)n1 | - | 0 | - | - | 67 | 0
COc1ccc(Nc2oc(COc3ccc(C)cc3)nc2C#N)cc1 | 0 | 0 | 0 | 0 | 68 | 0
COc1ccccc1/C=N\NC(=O)c1c(C)nc2ccc(Cl)cn12 | - | 0 | - | - | 0 | 0
CC1(C)CC(=O)c2c(nc(SCC(=O)Nc3nsc(-c4ccccc4)n3)c(C#N)c2-c2ccccc2)C1 | 0 | 0 | 0 | 0 | 74.1 | 0
O=C(N/N=C\c1ccc(Cl)s1)C1COc2ccccc2O1 (configuration not stated) | - | 0 | 0 | 0 | 0 | 0
NCCCn1c(C(=O)c2cc(Cl)c(N)c(Cl)c2)c2ccc([N+](=O)[O-])cc2[n+]1[O-] | - | - | - | - | 100 | -
COc1cc(C2(c3ccc(O)c(OC)c3)C(=O)Nc3c(C)cc(Br)cc32)ccc1O | - | - | - | - | 0 | -
CCOC(=O)N1CCN(C(=O)c2nn(C)c3c2CSc2ccccc2-3)CC1 | - | 0 | - | - | 0 | 0
COCCC(=O)N1CCC(Oc2ccc(C(=O)NC(C)CCn3cccn3)cc2)CC1 (configuration not stated) | - | 0 | - | - | 0 | 0
COc1ccccc1C(=O)NC(=S)/C=C1/N(C)c2ccccc2C1(C)C | 0 | 0 | 37 | 37 | 0 | 0
CCN(Cc1ccccc1)S(=O)(=O)c1ccc(C(=O)Nc2nnc(-c3ccccc3OC)o2)cc1 | 0 | 0 | 0 | 0 | 67 | 0
COc1ccc2[nH]c(C)c(CCN(Cc3cccs3)C(=S)Nc3ccc(F)cc3)c2c1 | 0 | 0 | 49.8 | 45.5 | 0 | 0
O=C(N/N=C/c1c[nH]c2ccccc12)C1COc2ccccc2O1 (configuration not stated) | 0 | 0 | 0 | 0 | 76 | 0
SMILES | APP 5UTR inh | IEC-6 cytotox | BaF3 tox | Ba/F3 V617F tox | aSyn UTR inh | KLF5 inhibitor
Cc1ccc(-n2c(-c3ccccc3)c[nH]c2=S)cc1 | 0 | 0 | 0 | 0 | 0 | 0
CC1(C)CC(=O)c2sc(NC(=O)C(C)(C)C)nc2C1 | 0 | 0 | 0 | 0 | 0 | 0
Cc1c(NS(=O)(=O)c2cc(C(=O)NCCN(C)C)ccc2Cl)c(=O)n(-c2ccccc2)n1C | - | 0 | - | - | 0 | 0
CC1(C)CC2(CCO1)OC(=O)CC2C(=O)Nc1ccccc1Cl (configuration not stated) | 0 | 0 | 90 | 0 | 0 | 0
N#CCSc1nc2ccccc2c2nc3ccccc3n12 | 0 | 0 | 49 | 63 | 0 | 0
NS(=O)(=O)OCCCc1ccccc1 | - | 0 | - | - | 0 | 0
Cc1c(C(=O)NCc2ccc3c(c2)OCO3)oc2ccc(Br)cc12 | 0 | 0 | 0 | 0 | 0 | 0
Cc1cccc2cc(C#N)c(SCC#N)nc12 | 0 | 0 | 0 | 0 | 84.9 | 0
Cc1c(C(=O)C(=O)N2c3ccc(F)cc3CCC2C)c2ccccc2n1C (configuration not stated) | 83 | 0 | 0 | 0 | 62 | 0

Compound activity: PubChem, several laboratories
